PubChem BioAssay AID1159580 (chemical genetic matrix, 2015)
Hit rate of the full screen: of about 5,500 compounds, about 2,000 (36%) were called active. Not shown: some 18% with an inconclusive outcome. Cut-off read from the data, not from the text of the source: active = normalized growth mostly below about 0.91 (no sharp cut-off); inconclusive = no clear call, values can overlap the other calls; inactive = mostly above about 0.92. The list shows a part of the results.

Assay: chemical genetic growth profiling, strain panel (AID 1159580);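 note: tested at 20 µM; growth read once vehicle control cultures reached saturation at 30 °C; 1 = growth at the plate median or of vehicle wells; lower values mean less growth of the strain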
Settings: S. cerevisiae deletion strains, growth OD
[1] = locus YAR019C, strain CDC15, stronger effect = lower value
[2] = locus YBL105C, strain PKC1, stronger effect = lower value
[3] = locus YBR135W, strain CKS1, stronger effect = lower value
[4] = locus YBR136W, strain MEC1, stronger effect = lower value
[5] = locus YBR160W, strain CDC28, stronger effect = lower value
[6] = locus YDL017W, strain CDC7, stronger effect = lower value
[7] = locus YDL028C, strain MPS1, stronger effect = lower value
[8] = locus YDL101C, strain DUN1, stronger effect = lower value
[9] = locus YDL108W, strain KIN28, stronger effect = lower value
[10] = locus YDL132W, strain cdc53, stronger effect = lower value
[11] = locus YDL214C, strain PRR2, stronger effect = lower value
[12] = locus YDR052C, strain DBF4, stronger effect = lower value
[13] = locus YDR054C, strain cdc34, stronger effect = lower value
[14] = locus YDR226W, strain ADK1, stronger effect = lower value
[15] = locus YDR477W, strain SNF1, stronger effect = lower value
[16] = locus YER123W, strain YCK3, stronger effect = lower value
[17] = locus YER133W, strain GLC7, stronger effect = lower value
[18] = locus YFL009W, strain cdc4, stronger effect = lower value
[19] = locus YFL029C, strain CAK1, stronger effect = lower value
[20] = locus YFR003C, strain YPI1, stronger effect = lower value
[21] = locus YFR019W, strain FAB1, stronger effect = lower value
[22] = locus YFR028C, strain CDC14, stronger effect = lower value
[23] = locus YGR040W, strain KSS1, stronger effect = lower value
[24] = locus YGR052W, strain FMP48, stronger effect = lower value
[25] = locus YGR092W, strain DBF2, stronger effect = lower value
[26] = locus YHR030C, strain SLT2, stronger effect = lower value
[27] = locus YHR079C, strain IRE1, stronger effect = lower value
[28] = locus YHR082C, strain KSP1, stronger effect = lower value
[29] = locus YHR205W, strain SCH9, stronger effect = lower value
[30] = locus YIL147C, strain SLN1, stronger effect = lower value
[31] = locus YJL095W, strain BCK1, stronger effect = lower value
[32] = locus YJL128C, strain PBS2, stronger effect = lower value
[33] = locus YJL157C, strain FAR1, stronger effect = lower value
[34] = locus YJR016C, strain ILV3, stronger effect = lower value
[35] = locus YJR066W, strain TOR1 (second series), stronger effect = lower value
[36] = locus YJR066W, strain TOR1, stronger effect = lower value
[37] = locus YKL048C, strain ELM1, stronger effect = lower value
[38] = locus YKL067W, strain YNK1, stronger effect = lower value
[39] = locus YKL101W, strain HSL1, stronger effect = lower value
[40] = locus YKL193C, strain SDS22, stronger effect = lower value
[41] = locus YKL203C, strain TOR2, stronger effect = lower value
[42] = locus YLR113W, strain HOG1, stronger effect = lower value
[43] = locus YLR133W, strain CKI1, stronger effect = lower value
[44] = locus YLR403W, strain SFP1, stronger effect = lower value
[45] = locus YML070W, strain DAK1, stronger effect = lower value
[46] = locus YMR001C, strain CDC5, stronger effect = lower value
[47] = locus YMR205C, strain PFK2 (second series), stronger effect = lower value
[48] = locus YMR277W, strain FCP1, stronger effect = lower value
[49] = locus YNL006W, strain LST8, stronger effect = lower value
[50] = locus YNL020C, strain ARK1, stronger effect = lower value
[51] = locus YNL161W, strain CBK1, stronger effect = lower value
[52] = locus YNL183C, strain NPR1, stronger effect = lower value
[53] = locus YNL207W, strain RIO2, stronger effect = lower value
[54] = locus YNL222W, strain SSU72, stronger effect = lower value
[55] = locus YNL307C, strain MCK1 (second series), stronger effect = lower value
[56] = locus YOL078W, strain AVO1, stronger effect = lower value
[57] = locus YOL136C, strain PFK27, stronger effect = lower value
[58] = locus YOR061W, strain CKA2, stronger effect = lower value
[59] = locus YOR119C, strain RIO1, stronger effect = lower value
[60] = locus YOR231W, strain MKK1, stronger effect = lower value
[61] = locus YOR329C, strain SCD5, stronger effect = lower value
[62] = locus YPL031C, strain PHO85, stronger effect = lower value
[63] = locus YPL153C, strain RAD53, stronger effect = lower value
[64] = locus YPL204W, strain HRR25, stronger effect = lower value
[65] = locus YPL209C, strain IPL1, stronger effect = lower value
[66] = locus YPL256C, strain CLN2, stronger effect = lower value
[67] = locus YPR025C, strain CCL1, stronger effect = lower value
[68] = locus YPR106W, strain ISR1, stronger effect = lower value
[69] = locus YPR111W, strain DBF20, stronger effect = lower value
[70] = strain NNK1, stronger effect = lower value
[71] = strain TSCII, stronger effect = lower value

Measured: normalized growth

Cc1cc(NNC(=O)c2ccccc2Cl)nc2c1c(C)nn2C
inactive: [1] 0.994 | [2] 0.989 | [3] 0.979 | [4] 0.979 | [5] 0.983 | [6] 0.987 | [7] 0.978 | [8] 0.994 | [9] 0.978 | [10] 0.978 | [11] 0.951 | [12] 0.99 | [13] 0.993 | [14] 0.976 | [15] 0.978 | [16] 0.938 | [17] 0.96 | [18] 0.98 | [19] 0.993 | [20] 0.987 | [21] 0.95 | [22] 0.973 | [23] 0.958 | [24] 1.01 | [25] 0.974 | [26] 1.07 | [27] 1.08 | [28] 1.05 | [29] 0.953 | [30] 0.984 | [31] 0.968 | [32] 0.966 | [33] 0.972 | [34] 0.988 | [35] 0.926 | [36] 1.08 | [37] 0.964 | [38] 0.958 | [39] 0.941 | [40] 0.985 | [41] 1.06 | [42] 0.93 | [43] 0.951 | [44] 0.968 | [45] 0.956 | [46] 0.992 | [47] 0.97 | [48] 0.986 | [49] 0.982 | [50] 0.973 | [51] 0.98 | [52] 1.03 | [53] 0.985 | [54] 0.989 | [55] 0.973 | [56] 0.978 | [57] 0.905 | [58] 0.94 | [59] 1.04 | [60] 0.978 | [61] 0.989 | [62] 0.97 | [63] 0.987 | [64] 0.945 | [65] 0.993 | [66] 1.05 | [67] 0.993 | [68] 0.999 | [69] 0.993 | [70] 0.998 | [71] 0.98

Cc1cc(Cl)ccc1NNC(=O)c1ccno1
inactive: [1] 0.974 | [2] 0.958 | [3] 0.981 | [4] 0.968 | [5] 0.966 | [6] 0.97 | [7] 0.979 | [8] 0.967 | [9] 0.97 | [10] 0.987 | [11] 0.933 | [12] 0.968 | [13] 0.961 | [14] 0.976 | [15] 0.944 | [16] 0.884 | [17] 0.938 | [18] 0.974 | [19] 0.96 | [20] 0.967 | [21] 0.925 | [22] 0.979 | [23] 0.917 | [24] 0.996 | [25] 0.912 | [26] 0.954 | [27] 1 | [28] 1 | [29] 0.902 | [30] 0.971 | [31] 0.931 | [32] 0.927 | [33] 0.919 | [34] 0.987 | [35] 0.87 | [36] 1.01 | [37] 0.912 | [38] 0.939 | [39] 0.903 | [40] 0.971 | [41] 0.978 | [42] 0.871 | [43] 0.908 | [44] 0.903 | [45] 0.903 | [46] 0.962 | [47] 0.938 | [48] 0.978 | [49] 0.975 | [50] 0.912 | [51] 0.972 | [52] 0.953 | [53] 0.966 | [54] 0.978 | [55] 0.907 | [56] 0.977 | [57] 0.889 | [58] 0.946 | [59] 0.977 | [60] 0.899 | [61] 0.963 | [62] 0.942 | [63] 0.916 | [64] 0.904 | [65] 0.958 | [66] 0.958 | [67] 0.975 | [68] 0.945 | [69] 0.957 | [70] 0.955 | [71] 0.972

Cc1nnsc1C(=O)NNc1ccc(F)cc1F
active: [16] 0.459 | [21] 0.584 | [26] 0.831 | [42] 0.683 | [66] 0.602
inactive: [1] 0.951 | [2] 0.951 | [3] 0.956 | [4] 0.961 | [5] 0.956 | [6] 0.949 | [7] 0.97 | [8] 0.956 | [9] 0.965 | [10] 0.955 | [11] 0.706 | [12] 0.954 | [13] 0.929 | [14] 0.953 | [15] 0.711 | [17] 0.827 | [18] 0.965 | [19] 0.941 | [20] 0.968 | [22] 0.952 | [23] 0.789 | [24] 0.646 | [25] 0.636 | [27] 0.925 | [28] 0.85 | [29] 0.924 | [30] 0.967 | [31] 0.544 | [32] 0.938 | [33] 0.804 | [34] 0.962 | [35] 0.683 | [36] 0.791 | [37] 0.952 | [38] 0.819 | [39] 0.917 | [40] 0.96 | [41] 0.928 | [43] 0.812 | [44] 0.883 | [45] 0.696 | [46] 0.949 | [47] 0.906 | [48] 0.959 | [49] 0.975 | [50] 0.92 | [51] 0.945 | [52] 0.837 | [53] 0.961 | [54] 0.954 | [55] 0.678 | [56] 0.955 | [57] 0.808 | [59] 0.911 | [60] 0.908 | [61] 0.958 | [62] 0.858 | [63] 0.832 | [64] 0.917 | [65] 0.943 | [67] 0.957 | [68] 0.963 | [69] 0.966 | [70] 0.977 | [71] 0.947

Cc1cc(Cl)ccc1NNC(=O)c1snnc1C
active: [26] 0.815 | [42] 0.84
inactive: [1] 0.971 | [2] 0.949 | [3] 0.967 | [4] 0.949 | [5] 0.959 | [6] 0.951 | [7] 0.969 | [8] 0.968 | [9] 0.955 | [10] 0.978 | [11] 0.907 | [12] 0.957 | [13] 0.974 | [14] 0.977 | [15] 0.907 | [16] 0.816 | [17] 0.909 | [18] 0.979 | [19] 0.957 | [20] 0.957 | [21] 0.885 | [22] 0.958 | [23] 0.881 | [24] 0.965 | [25] 0.824 | [27] 0.919 | [28] 0.979 | [29] 0.919 | [30] 0.966 | [31] 0.888 | [32] 0.943 | [33] 0.881 | [34] 0.977 | [35] 0.841 | [36] 0.972 | [37] 0.935 | [38] 0.919 | [39] 0.914 | [40] 0.96 | [41] 0.962 | [43] 0.891 | [44] 0.887 | [45] 0.865 | [46] 0.951 | [47] 0.922 | [48] 0.958 | [49] 0.974 | [50] 0.894 | [51] 0.956 | [52] 0.942 | [53] 0.96 | [54] 0.956 | [55] 0.794 | [56] 0.954 | [57] 0.885 | [58] 0.866 | [59] 0.96 | [60] 0.878 | [61] 0.963 | [62] 0.911 | [63] 0.881 | [64] 0.874 | [65] 0.943 | [66] 0.881 | [67] 0.955 | [68] 0.976 | [69] 0.979 | [70] 0.955 | [71] 0.962
